# Test results as given in publication PMC11006913.
# Columns and labels:
# Experiment in all cases: PBM; 200 nM protein, PBS
# Details in all cases: dsDNA, one strand shown
# ALX4 [1] = molecular target: ALX4 (Homo sapiens, UniProt Q9H161 200-286)
# ALX4 [2] = molecular target: ALX4 (Homo sapiens, UniProt Q9H161 200-286, Q225E)
# PRRX1 [3] = molecular target: PRRX1 (Homo sapiens, UniProt P54821 80-166, F113S)
# PRRX1 [4] = molecular target: PRRX1 (Homo sapiens, UniProt P54821 80-166)
# HOXB6 [5] = molecular target: HOXB6 (Homo sapiens, UniProt P17509 132-218, K202E)
# NKX2-6 = molecular target: T1, NKX2-6 (Homo sapiens, UniProt A6NCS4 118-204, R150C)
# T1 sequence: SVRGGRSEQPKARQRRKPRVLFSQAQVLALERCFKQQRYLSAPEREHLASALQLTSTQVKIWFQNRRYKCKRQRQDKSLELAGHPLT
# MSX2 [6] = molecular target: MSX2 (Homo sapiens, UniProt P35548 130-214, R199I)
# ALX3 [7] = molecular target: ALX3 (Homo sapiens, UniProt O95076 139-225, N203Q)
# MSX2 [8] = molecular target: MSX2 (Homo sapiens, UniProt P35548 130-214)
# ALX3 [9] = molecular target: ALX3 (Homo sapiens, UniProt O95076 139-225)
# ALX3 [10] = molecular target: ALX3 (Homo sapiens, UniProt O95076 139-225, L168Q)
# ALX3 [11] = molecular target: ALX3 (Homo sapiens, UniProt O95076 139-225, L168V)
# MSX2 [12] = molecular target: MSX2 (Homo sapiens, UniProt P35548 130-214, F161Y)
# ALX3 [13] = molecular target: ALX3 (Homo sapiens, UniProt O95076 139-225, N203S)
# HOXB6 [14] = molecular target: HOXB6 (Homo sapiens, UniProt P17509 132-218)
# HOXB6 (Homo sapiens, UniProt P17509 132-218), sequence (P17509 132-218): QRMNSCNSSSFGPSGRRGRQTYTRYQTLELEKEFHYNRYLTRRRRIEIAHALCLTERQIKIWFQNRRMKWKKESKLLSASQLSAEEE
# ALX4 (Homo sapiens, UniProt Q9H161 200-286, Q225E), sequence (Q9H161 200-286 Q225E): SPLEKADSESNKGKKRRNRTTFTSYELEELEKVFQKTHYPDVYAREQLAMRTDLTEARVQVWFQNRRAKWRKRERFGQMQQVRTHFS
# ALX4 (Homo sapiens, UniProt Q9H161 200-286), sequence (Q9H161 200-286): as the sequence (Q9H161 200-286 Q225E) above, with E26Q counted along it
# HOXB6 (Homo sapiens, UniProt P17509 132-218, K202E), sequence (P17509 132-218 K202E): as the sequence (P17509 132-218) above, with K71E counted along it
# ALX3 (Homo sapiens, UniProt O95076 139-225, N203Q), sequence (O95076 139-225 N203Q): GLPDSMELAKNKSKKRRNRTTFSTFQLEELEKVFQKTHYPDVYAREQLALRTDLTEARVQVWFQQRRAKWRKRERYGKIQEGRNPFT
# MSX2 (Homo sapiens, UniProt P35548 130-214, F161Y), sequence (P35548 130-214 F161Y): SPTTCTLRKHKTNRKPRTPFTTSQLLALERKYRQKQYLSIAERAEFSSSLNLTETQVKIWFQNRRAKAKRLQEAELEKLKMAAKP
# MSX2 (Homo sapiens, UniProt P35548 130-214, R199I), sequence (P35548 130-214 R199I): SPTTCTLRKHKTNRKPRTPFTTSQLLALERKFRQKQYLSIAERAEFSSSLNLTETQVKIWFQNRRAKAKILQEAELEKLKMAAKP
# PRRX1 (Homo sapiens, UniProt P54821 80-166), sequence (P54821 80-166): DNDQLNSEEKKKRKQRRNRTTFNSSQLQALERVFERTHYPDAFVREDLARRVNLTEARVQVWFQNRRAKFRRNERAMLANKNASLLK
# ALX3 (Homo sapiens, UniProt O95076 139-225, L168V), sequence (O95076 139-225 L168V): as the sequence (O95076 139-225 N203Q) above, with L30V, Q65N counted along it
# ALX3 (Homo sapiens, UniProt O95076 139-225, N203S), sequence (O95076 139-225 N203S): as the sequence (O95076 139-225 N203Q) above, with Q65S counted along it
# ALX3 (Homo sapiens, UniProt O95076 139-225, L168Q), sequence (O95076 139-225 L168Q): as the sequence (O95076 139-225 N203Q) above, with L30Q, Q65N counted along it
# ALX3 (Homo sapiens, UniProt O95076 139-225), sequence (O95076 139-225): as the sequence (O95076 139-225 N203Q) above, with Q65N counted along it
# MSX2 (Homo sapiens, UniProt P35548 130-214), sequence (P35548 130-214): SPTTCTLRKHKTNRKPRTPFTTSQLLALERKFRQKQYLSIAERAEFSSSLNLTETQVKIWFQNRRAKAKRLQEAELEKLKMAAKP
# PRRX1 (Homo sapiens, UniProt P54821 80-166, F113S), sequence (P54821 80-166 F113S): as the sequence (P54821 80-166) above, with F34S counted along it
sequence,measurement,setting,value
CGTAATCA,binding signal,ALX4 [1],"11.9 upbm affinity estimate (log intensity, higher = more binding, comparable within an allelic series)"
same,binding signal,ALX4 [2],"10.6 upbm affinity estimate (log intensity, higher = more binding, comparable within an allelic series)"
CCCGACAG,binding signal,ALX4 [1],"8.07 upbm affinity estimate (log intensity, higher = more binding, comparable within an allelic series)"
same,binding signal,ALX4 [2],"8.17 upbm affinity estimate (log intensity, higher = more binding, comparable within an allelic series)"
GAGGACCC,binding signal,ALX4 [1],"7.88 upbm affinity estimate (log intensity, higher = more binding, comparable within an allelic series)"
same,binding signal,PRRX1 [3],"9.19 upbm affinity estimate (log intensity, higher = more binding, comparable within an allelic series)"
same,binding signal,ALX4 [2],"7.98 upbm affinity estimate (log intensity, higher = more binding, comparable within an allelic series)"
same,binding signal,PRRX1 [4],"9.51 upbm affinity estimate (log intensity, higher = more binding, comparable within an allelic series)"
CTCTCGCC,binding signal,ALX4 [1],"7.89 upbm affinity estimate (log intensity, higher = more binding, comparable within an allelic series)"
same,binding signal,ALX4 [2],"8.06 upbm affinity estimate (log intensity, higher = more binding, comparable within an allelic series)"
CCACCGGC,binding signal,ALX4 [1],"8.04 upbm affinity estimate (log intensity, higher = more binding, comparable within an allelic series)"
same,binding signal,HOXB6 [5],"8.97 upbm affinity estimate (log intensity, higher = more binding, comparable within an allelic series)"
same,binding signal,ALX4 [2],"7.94 upbm affinity estimate (log intensity, higher = more binding, comparable within an allelic series)"
same,binding signal,NKX2-6,"9.32 upbm affinity estimate (log intensity, higher = more binding, comparable within an allelic series)"
same,binding signal,MSX2 [6],"9.39 upbm affinity estimate (log intensity, higher = more binding, comparable within an allelic series)"
same,binding signal,ALX3 [7],"7.68 upbm affinity estimate (log intensity, higher = more binding, comparable within an allelic series)"
same,binding signal,MSX2 [8],"9.41 upbm affinity estimate (log intensity, higher = more binding, comparable within an allelic series)"
same,binding signal,ALX3 [9],"7.64 upbm affinity estimate (log intensity, higher = more binding, comparable within an allelic series)"
same,binding signal,ALX3 [10],"7.76 upbm affinity estimate (log intensity, higher = more binding, comparable within an allelic series)"
same,binding signal,ALX3 [11],"7.67 upbm affinity estimate (log intensity, higher = more binding, comparable within an allelic series)"
same,binding signal,MSX2 [12],"9.32 upbm affinity estimate (log intensity, higher = more binding, comparable within an allelic series)"
same,binding signal,ALX3 [13],"7.64 upbm affinity estimate (log intensity, higher = more binding, comparable within an allelic series)"
same,binding signal,HOXB6 [14],"8.83 upbm affinity estimate (log intensity, higher = more binding, comparable within an allelic series)"
ACAGCTCT,binding signal,ALX4 [1],"8.24 upbm affinity estimate (log intensity, higher = more binding, comparable within an allelic series)"
same,binding signal,ALX4 [2],"8.19 upbm affinity estimate (log intensity, higher = more binding, comparable within an allelic series)"
CTCGGGTC,binding signal,ALX4 [1],"8.18 upbm affinity estimate (log intensity, higher = more binding, comparable within an allelic series)"
same,binding signal,ALX4 [2],"8.25 upbm affinity estimate (log intensity, higher = more binding, comparable within an allelic series)"
AACGACAT,binding signal,ALX4 [1],"9.98 upbm affinity estimate (log intensity, higher = more binding, comparable within an allelic series)"
same,binding signal,ALX4 [2],"9.4 upbm affinity estimate (log intensity, higher = more binding, comparable within an allelic series)"
CCTCAGGC,binding signal,ALX4 [1],"8.2 upbm affinity estimate (log intensity, higher = more binding, comparable within an allelic series)"
same,binding signal,ALX4 [2],"8.19 upbm affinity estimate (log intensity, higher = more binding, comparable within an allelic series)"
CGACGCAG,binding signal,ALX4 [1],"7.86 upbm affinity estimate (log intensity, higher = more binding, comparable within an allelic series)"
same,binding signal,ALX4 [2],"7.87 upbm affinity estimate (log intensity, higher = more binding, comparable within an allelic series)"
CATCAATC,binding signal,ALX4 [1],"10.6 upbm affinity estimate (log intensity, higher = more binding, comparable within an allelic series)"
same,binding signal,HOXB6 [5],"9.69 upbm affinity estimate (log intensity, higher = more binding, comparable within an allelic series)"
same,binding signal,HOXB6 [14],"10.5 upbm affinity estimate (log intensity, higher = more binding, comparable within an allelic series)"
CGTGCTCC,binding signal,ALX4 [1],"8.3 upbm affinity estimate (log intensity, higher = more binding, comparable within an allelic series)"
same,binding signal,ALX4 [2],"8.41 upbm affinity estimate (log intensity, higher = more binding, comparable within an allelic series)"
